# This is a sample that favours compounds with a hit; in the whole collection about 6.7% have one here.
# C diff HTS: inhibitors of Clostridium difficile growth; Clostridium difficile clinical isolate growth, OD600, 24 h; active compounds read low; growth activity, negative = inhibition, % at 16 µg/mL (by protocol); 86,000 compounds, 0.25% hits;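 active means mean growth activity at or below -80% and every replicate also at or below -80%; inconclusive means mean at or below -80% but some replicate above -80%; inactive means mean growth activity above -80%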
# T cruzi growth-1: blocks T. cruzi growth in NIH3T3 culture; T. cruzi beta-gal in NIH3T3, GalScreen luminescence, 90 h; inhibition, % at 8.34 µM; 77,000 compounds, 5.9% hits;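 active means mean inhibition above about 93%, with at least 55% of replicates each passing it, limit read from the data, passing the limit was not always enough; inconclusive means only one of those two conditions holds; inactive means neither condition holds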
# Pf Dd2 inh: P. falciparum Dd2 growth inhibition; SYBR Green, 72 h; active compounds read low; activity change, % at 10 µM; 94,000 compounds, 2.3% hits; in the data active means activity change below about -80%; inconclusive means no clear call, values can overlap the other calls
# T cruzi growth-2: inhibitors of T. cruzi proliferation | 5,600 compounds, 72% hits | T. cruzi beta-gal in NIH3T3, GalScreen luminescence, 90 h | AID 651739 | inhibition, % at 8.35 µM | shares compounds with T cruzi growth-1;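 active means mean replicate inhibition above about 95% and at least 55% of replicates individually reaching it, limit read from the data; inconclusive means only one of the two criteria is met; inactive means neither criterion is met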
# T cruzi growth-3: inhibitors of T. cruzi proliferation; shares compounds with T cruzi growth-1; T. cruzi beta-gal in NIH3T3, GalScreen luminescence, 90 h; inhibition, % at 2.09 µM; 5,600 compounds, 21% hits; AID 651740;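 active means mean inhibition above about 95%, with at least 55% of replicates also reaching it, limit read from the data; inconclusive means meets just one of the two conditions; inactive means meets neither condition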
# NIH3T3 tox: kills mouse NIH/3T3 fibroblasts; NIH/3T3 viability, CellTiter-Glo ATP luminescence, 90 h; cytotoxicity (signal decrease), % at 8.35 µM; AID 651742; 5,600 compounds, 14% hits; shares compounds with T cruzi growth-1;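 active means mean signal decrease across replicates above about 35% based on untreated-well scatter, with enough replicates individually passing, limit read from the data; inconclusive means no rule stated though some were filed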
# 3T3 cytotox 2: kills mouse NIH/3T3 fibroblasts | shares compounds with T cruzi growth-1 | AID 651744 | 5,600 compounds, 56% hits | inhibition, % at 24.9 µM | NIH/3T3 viability, CellTiter-Glo ATP luminescence, 90 h;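 active means mean loss of cell viability signal at or above a set limit, and enough replicates individually reaching it; inconclusive means meets only the mean limit or only the replicate share; inactive means meets neither condition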
# A number is an active result; 0 = inactive; ? = inconclusive; - = no result given.
SMILES,C diff HTS,T cruzi growth-1,Pf Dd2 inh,T cruzi growth-2,T cruzi growth-3,NIH3T3 tox,3T3 cytotox 2
COc1ccc(C#Cc2ccc([C@H]3[C@H]4CN(C(=O)Nc5ccc(F)cc5)CCCCN4[C@H]3CO)cc2)cc1,0,0,0,-,-,-,-
C[C@H](NC(=O)[C@@H]1[C@@H](CO)[C@@H]2Cn3c(cccc3=O)[C@@H]2N1Cc1cccnc1)c1ccccc1,0,0,-,-,-,-,-
CN(C)C(=O)c1ccc(-c2ccc([C@@H]3[C@H](CO)N4CCCCN(C(=O)C5CC5)C[C@@H]34)cc2)cc1,0,0,0,-,-,-,-
Cn1cnc(CCNC(=O)C[C@@H]2CC[C@H]3[C@@H](COC[C@H](O)CN3C(=O)C3CC3)O2)c1,0,0,0,-,-,-,-
C[C@@H]1CCCCO[C@H](CN(C)C(=O)Nc2ccc(F)cc2)[C@H](C)CN([C@@H](C)CO)C(=O)c2cc(NC(=O)c3ccccc3)ccc2O1,0,0,0,-,-,-,-
COc1ccc(C#Cc2ccc([C@H]3[C@@H](CO)N4CCCCN(S(=O)(=O)c5ccccc5)C[C@@H]34)cc2)cc1,0,102.8,0,102.9,0,0,0
CC(=O)N(C)C[C@H]1Oc2cc(C#CC3CCCC3)ccc2S(=O)(=O)N([C@@H](C)CO)C[C@@H]1C,0,0,0,-,-,-,-
C[C@H]1CN([C@@H](C)CO)C(=O)Cc2cc(NC(=O)Nc3ccccc3)ccc2O[C@H]1CN(C)S(=O)(=O)c1ccc(F)cc1,0,0,0,-,-,-,-
CN(C)C(=O)C[C@H]1C[C@@H]2c3cc(NC(=O)c4ccc5c(c4)OCO5)ccc3O[C@@H]2[C@H](CO)O1,0,0,0,-,-,-,-
C[C@@H]1CN([C@H](C)CO)C(=O)c2cc(NC(=O)Nc3cccc4ccccc34)ccc2O[C@H]1CN(C)Cc1ccc(C(F)(F)F)cc1,0,106,0,105,0,0,?
O=C(C[C@H]1C=C[C@H](NC(=O)Nc2ccc3c(c2)OCO3)[C@H](CO)O1)NCc1ccccc1,0,0,0,-,-,-,-
COCC#Cc1ccc2c(c1)O[C@@H](CN(C)Cc1ccncc1)[C@@H](C)CN([C@@H](C)CO)S2(=O)=O,0,?,0,97,0,0,0
CC(C)NC(=O)Nc1ccc2c(c1)C(=O)N([C@@H](C)CO)C[C@@H](C)[C@H](CN(C)C(=O)c1ccccc1)OCCCC[C@@H](C)O2,0,0,-,-,-,-,-
CC(C)NC(=O)N(C)C[C@@H]1Oc2ccc(NS(=O)(=O)c3ccc(F)cc3)cc2CC(=O)N([C@@H](C)CO)C[C@H]1C,0,0,0,-,-,-,-
CN(C)CCCNC(=O)[C@@H]1[C@@H](CO)[C@@H]2Cn3c(ccc(C4=CCCC4)c3=O)[C@H]1N2Cc1cocn1,0,0,-,-,-,-,-
COc1ccc(CN(C)C[C@H]2OCCCC[C@@H](C)Oc3ccc(NS(=O)(=O)c4ccc(OC)cc4)cc3C(=O)N([C@@H](C)CO)C[C@@H]2C)cc1,0,0,0,-,-,-,-
C[C@H](CO)N1C[C@H](C)[C@@H](CN(C)Cc2ccc3c(c2)OCO3)Oc2c(NC(=O)c3cnccn3)cccc2C1=O,0,0,0,-,-,-,-
COc1ccc(NC(=O)Nc2ccc3c(c2)C(=O)N([C@H](C)CO)C[C@H](C)[C@H](CN(C)Cc2ccc(Cl)c(Cl)c2)OCCCC[C@@H](C)O3)cc1,0,121,0,104,107,0,0
C[C@@H]1CN([C@H](C)CO)C(=O)c2cc(NC(=O)Nc3ccccc3)ccc2O[C@H]1CN(C)S(C)(=O)=O,0,0,0,-,-,-,-
CC(C)C#Cc1ccc2c(c1)O[C@H](CN(C)C(=O)C1CCC1)[C@@H](C)CN([C@@H](C)CO)S2(=O)=O,-,103,0,111,0,0,51
Cc1cccc(-c2ccc([C@H]3[C@@H](CO)N4CCCCN(C(=O)c5cccnc5)C[C@@H]34)cc2)c1,0,?,0,108,0,36,0
CC(C)CC#Cc1ccc2c(c1)O[C@@H](CN(C)Cc1ccccn1)[C@@H](C)CN([C@@H](C)CO)S2(=O)=O,-,116,0,105,0,0,102
C[C@@H]1CN([C@H](C)CO)C(=O)c2cc(C3=CCCC3)cnc2O[C@H]1CN(C)S(=O)(=O)c1cn(C)cn1,0,0,0,-,-,-,-
C[C@H](CO)N1C[C@H](C)[C@H](CN(C)C(=O)Nc2ccc(F)cc2)OCCCC[C@H](C)Oc2ccc(NC(=O)NC3CCCCC3)cc2C1=O,0,102.4,0,106.3,0,0,0
O=C(C[C@@H]1CC[C@@H]2[C@H](COC[C@@H](O)CN2Cc2ccc3c(c2)OCO3)O1)N1CCOCC1,-,0,0,-,-,-,-
SMILES,C diff HTS,T cruzi growth-1,Pf Dd2 inh,T cruzi growth-2,T cruzi growth-3,NIH3T3 tox,3T3 cytotox 2
O=C(C[C@H]1CC[C@@H]2[C@H](COC[C@H](O)CN2Cc2ccccc2)O1)N1CCOCC1,0,123,0,0,0,0,0
C[C@H]1CN([C@@H](C)CO)S(=O)(=O)c2ccc(C#Cc3ccccc3F)cc2O[C@H]1CN(C)CC1CCOCC1,0,-,0,-,-,-,-
COCC#Cc1ccc2c(c1)O[C@@H](CN(C)Cc1ccncc1)[C@@H](C)CN([C@H](C)CO)S2(=O)=O,0,?,0,105,0,0,0
C[C@H](CO)N1C[C@H](C)[C@H](CN(C)S(=O)(=O)c2ccccc2)Oc2ccc(NC(=O)C3CC3)cc2CC1=O,0,0,0,-,-,-,-
CC(C)C#Cc1ccc([C@@H]2[C@@H](CO)N3CCCCN(C(=O)NC(C)C)C[C@H]23)cc1,0,0,0,-,-,-,-
CCCNC(=O)N1C[C@@H](O)COC[C@@H]2O[C@@H](CC(=O)N[C@@H]3CCN(Cc4ccccc4)C3)CC[C@H]21,0,0,-,-,-,-,-
Cc1ccc(-c2ccc3c(c2)O[C@@H](CN(C)Cc2ccccc2)[C@@H](C)CN([C@@H](C)CO)S3(=O)=O)cc1,0,124,0,96,107,0,104
CC(C)NC(=O)N1[C@@H](C#N)[C@@H](c2ccc(C#CC3CCCC3)cc2)[C@@H]1CO,0,105.3,0,101.4,0,0,27.2
COc1ccc(S(=O)(=O)Nc2ccc3c(c2)C(=O)N([C@H](C)CO)C[C@H](C)[C@H](CN(C)Cc2ccncc2)OCCCC[C@H](C)O3)cc1,0,0,0,-,-,-,-
O=C(Nc1ccccc1F)N1C[C@@H]2[C@H](c3ccccc31)[C@H](CO)N2C(=O)C1CC1,0,0,0,-,-,-,-
COc1cccc(CNC(=O)c2cc3c(c(-c4cccc(-c5ccncc5)c4)n2)[C@H](CCO)N([S@@](=O)C(C)(C)C)C3)c1,-,100,0,110,0,0,52
CCNC(=O)C[C@@H]1CC[C@H](NC(=O)C2CC2)[C@H](CO)O1,-,0,0,-,-,-,-
C[C@H](CO)N1C[C@H](C)[C@H](CN(C)C(=O)Nc2ccc(F)cc2)Oc2ccc(NC(=O)Nc3cccc4ccccc34)cc2C1=O,0,0,0,-,-,-,-
O=C(C[C@@H]1C=C[C@H](NC(=O)C2CCOCC2)[C@H](CO)O1)NCC1CCCCC1,0,-,-,-,-,-,-
CN1[C@H](C(=O)NCCN2CCCC2)[C@@H](CO)[C@@H]2Cn3c(ccc(/C=C/c4ccccc4)c3=O)[C@@H]21,0,-,0,-,-,-,-

# Source: PubChem (Broad Institute)
